The list is not random: actives were taken first. Their share in the collection is about 1.6%.
Glioma ERSR ind: qHTS for Inducers of the Endoplasmic Reticulum Stress Response (ERSR) in Human Glioma: qHTS | U87-MG GRP78 promoter luciferase reporter, 16 h | Potency, µM, without a hit: at the top dose activation, usual class: activators | actives 0.02% (n = 420,000) | AID 602332, 2012; active = well fitted activation curve with a large enough effect; inconclusive = small, poorly fitted or top-dose-only effect; inactive = no such curve, though single readings can be large or run the other way; also: potency is read from the fitted curve at half-maximal effect; series mostly up to about 76 µM; % of control where 0% means no effect; nearly all actives have a fitted effect of over 35% in size
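ERSR induction read as luciferase luminescence (Bright-Glo, 10 min at room temperature) in stably transfected human U87-MG glioma cells exposed to compounds for 16 h, using GRP78 as sensor.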
pAkt inh: HTS Assay for Inhibitors of Akt Phophorylation: Primary Screen. Neuro2A IGF-stimulated pAkt S473 HTRF, 20 min; hits give low values. activity change, % for hits at 50 µM. actives 0.32% (n = 360,000); in the data active = activity change below about -80%; inconclusive = mostly about -51% to -80%; also: % is scaled to controls: 0 for no effect and ±100 for the full control effect
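Neuro2A cells (4,500/well, DMEM with 0.5% FBS) were treated with compound at a single 50 µM final concentration, stimulated with 6 nM IGF for 20 min at 37 °C, and lysed. Phospho-Akt Ser473 was read by HTRF as 665/615 ratio ×10^4.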
gsp antagonist: qHTS for Antagonists of gsp, the Etiologic Mutation Responsible for Fibrous Dysplasia/McCune-Albright Syndrome: qHTS; gsp-mutant cells, cAMP HTRF, 30 min; AID 624288, 2012; actives 0.4% (n = 340,000); Potency, µM (top dose mostly 76.9 µM), without a hit: top-dose activity change, negative = inhibition, actives largely listed as inhibitors; calls by dose curve; cell line not stated here;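 also: intracellular cAMP measured with PDE inhibitor Ro 20-1724 present during compound exposure; potency is read from the fitted curve at half-maximal effect; % is scaled to controls: 0 for no effect and ±100 for the full control effect; nearly all actives have a fitted effect of over 65% in size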
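Cells in G418 medium, seeded 16-24 h, 37C; buffer exchange to DPBS + 1 mM CaCl2, 0.5 mM MgCl2, 0.05% BSA; cpds in DMSO + […] (300 uM stock), 30 min 37C; HTRF cAMP detection.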
gsp agonist: qHTS for Agonist of gsp, the Etiologic Mutation Responsible for Fibrous Dysplasia/McCune-Albright Syndrome: qHTS; gsp mutant cells, cAMP HTRF, 30 min; Potency, µM (top dose mostly 76.9 µM), for inactives: top-dose activation (cAMP increase), actives largely listed as activators; actives 0.13% (n = 340,000); AID 624287, 2012; active = well fitted activation curve with a large enough effect; inconclusive = small, poorly fitted or top-dose-only effect, or another doubt; inactive = no such curve, though single readings can be large or run the other way; cell line not stated here;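 also: phosphodiesterase inhibitor Ro 20-1724 added with compounds to block cAMP breakdown; potency is read from the fitted curve at half-maximal effect; nearly all actives have a fitted effect of over 60% in size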
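Cells stably selected in G418 were plated at 2000/well, grown 16-24 hr, then given compounds in DMSO with the PDE inhibitor […] (300 uM solution added) for 30 min at 37C; cAMP was read by HTRF.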
KCNH2 WT inh: qHTS for Inhibitors of KCHN2 3.1: Wildtype qHTS; U2OS, BacMam KCNH2, thallium flux FluxOr; hits give low values; Voltage-gated inwardly rectifying potassium channel KCNH2 (Homo sapiens), Q12809; AID 720551, 2013; activity change, % at 1.84 µM; actives 0.37% (n = 340,000);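 active = maximum activity change below -70%; inconclusive = maximum activity change between -70% and -50%; inactive = maximum activity change above -50%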; also: % is scaled to controls: 0 for no effect and ±100 for the full control effect
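U2OS cells transduced with wild-type KCNH2 virus are loaded with FluxOr dye for 45 min, and thallium flux is measured in kinetic reads before and after stimulation buffer. Rate constants are normalized to DMSO controls.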
KCNH2 3.1 block: qHTS for Inhibitors of KCHN2 3.1: Mutant qHTS. U2OS KCNH2 3.1, thallium flux FluxOr; hits give low values. activity change, % (tested at about 1.8 µM). actives 0.95% (n = 340,000);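 active = maximum activity change below -70%; inconclusive = maximum activity change from -70% to -50%; inactive = maximum activity change above -50%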;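 also: thallium influx rate constant from kinetic fluorescence after stimulation buffer; % is scaled to controls: 0 for no effect and ±100 for the full control effect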
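Virally transduced U2OS (3.1 isoform, 4 h infection in dark at RT) → overnight 37 C → FluxOr + Red40 in HBSS/HEPES, 45 min → stimulation buffer, 2 min kinetic read → rate constant vs DMSO controls.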
The depositor's hits bear a star; i = inactive; ? = inconclusive; . = not tested or not shown; [ ] = another dose, or the depositor's remark.

SMILES | Glioma ERSR ind | pAkt inh | gsp antagonist | gsp agonist | KCNH2 WT inh | KCNH2 3.1 block
CCOc1ccc(/C=C2/SC(=O)NC2=S)cc1 | 4.1% | i | -22.4% | -25.8% | -16.1 | -93.7*
C[C@H](O)[C@@H]1C(=O)N2CCc3c([nH]c4ccccc34)[C@@H]2C[C@@H]1N(C)C(=O)NC1CCCCC1 | -0.4% | i | . | ? | -114.4* | -13.7
CCN1C(=O)CC(CC(=O)N2CCC(c3nc4ccc(F)cc4[nH]3)CC2)(c2ccccc2C)C1=O (stereo not given) | -6.0% | . | . | . | . | .
Cc1cccc(NC(=O)Cn2c(=O)n(Cc3ccco3)c(=N)c3c4c(sc32)COC(C)(C)C4)c1 | 0.3% | i | -5.7% | -33.1% | -0.4 | -0.7
O=C(Nc1ccccc1C(F)(F)F)N1CCC(n2c(=O)[nH]c3ccccc32)CC1 | -7.5% | i | -0.6% | -1.2% | 7.8 | 6.6
CNCC[C@@H](Oc1ccc(C(F)(F)F)cc1)c1ccccc1 | -0.4% | i | 9.6% | . | . | -91.5*
CCC(COC)NC(=O)CCc1nnc(Cc2c[nH]c3ccccc23)o1 (stereo not given) | -0.9% | i | -3.5% | 1.8% | -13.7 | -6.7
CCCCCOC(=O)C(C)Sc1n[nH]c(=O)[nH]c1=O (stereo not given) | -1.1% | i | -19.0% | -3.7% | 0.5 | -13.9
CC(=O)NCCC(=O)Nc1cc(S(=O)(=O)N2CCCCC2)ccc1Oc1ccccc1 | -4.9% | i | 1.7% | 2.6% | -70.7* | -16.8
CC(=O)Nc1ccc(S(=O)(=O)NCCOc2ccc(Cl)cc2C)cc1 | -0.5% | i | -6.4% | 1.2% | -120.2* | -190.4*
CCN(CC)c1nc(-c2nn[nH]n2)nc(N(CC)CC)n1 | -3.0% | i | 39.8µM* | ? | -1.2 | -6.1
COc1ccccc1-c1nnc(SC(C(=O)c2c[nH]c3ccccc23)c2ccccc2)n1C (stereo not given) | -6.3% | i | 35.5µM* | 5.3% | -12.1 | 7.4
COC(=O)c1sccc1NC(=O)c1c(-c2ccccc2)noc1C | -1.5% | i | -3.6% | 19.1% | -0.2 | -73.6*
Cn1ncc([N+](=O)[O-])c1C(=O)Nc1ccc(-c2nc3ccccc3[nH]2)cc1 | 0.6% | i | ? | -13.8% | -8.6 | -4.0
CCOc1cc(C)cc2oc(=O)cc(-c3ccccc3)c12 | 0.4% | i | 0.0% | -42.8% | -2.5 | -31.7
Clc1ccc(-c2csc3ncnc(Sc4nnnn4C4CC4)c23)cc1 | -10.5% | . | . | . | . | .
O=C(CSc1nnnn1C1CCCC1)Nc1ccc(F)cc1 | -0.8% | -110.4%* | 11.1% | -0.4% | -1.4 | 14.1
COC(=O)c1c(OCc2ccccn2)cc(=O)n2c1CCN(Cc1ccc3nsnc3c1)CC2 | -5.4% | . | . | . | . | .
CCCCn1c(=N)n(CC(O)COc2ccc(C)cc2)c2ccccc21 (stereo not given) | -4.8% | . | 11.8% | 6.3% | -83.3* | -90.2*
CCC(CC)c1nnc(NC(=O)CC(C)c2ccccc2)s1 (stereo not given) | -6.0% | i | 7.4% | -25.6% | -5.4 | -71.7*
O=C(c1cc2sccc2n1Cc1ccc(F)cc1)N1CCN(c2nc3ccccc3s2)CC1 | 0.2% | i | ? | 18.2% | -15.9 | -90.0*
Cc1ccc(NC(=O)c2nc[nH]c2C(=O)Nc2ccc(C)cc2)cc1 | -3.3% | i | -5.3% | 25.6% | -192.3* | 10.0
Cc1cccc(NC(=O)NNC(=O)c2cc3occc3[nH]2)c1C | -3.0% | i | 0.1% | 3.3% | -13.5 | -449.3*
CCOC(=O)c1cc(C#N)c(N2CCN(c3ccccn3)CC2)nc1-c1ccccc1 | -0.7% | i | -5.1% | 15.7% | 4.1 | -94.0*
N=c1sccn1CC(=O)N1N=C(c2ccc(Cl)cc2)CC1c1ccco1 (stereo not given) | -4.4% | i | . | -3.8%[15.4 µM] | 14.3 | -86.4*
SMILES | Glioma ERSR ind | pAkt inh | gsp antagonist | gsp agonist | KCNH2 WT inh | KCNH2 3.1 block
CCN(CC)C1CCN(C(=O)c2cnn(-c3nccc(-c4ccccc4OC)n3)c2-c2ccco2)C1 (stereo not given) | -5.2% | . | . | . | . | .
CCn1c(SCC(=O)Nc2ccccc2F)nnc1-c1ccoc1C | -1.5% | i | 5.2% | 0.6%[15.4 µM] | -0.4 | -118.2*
Cc1cc(NC(=O)Cn2c(=O)c3c(ncn3CC(C)C)n(Cc3ccccc3)c2=O)no1 | -0.5% | i | -0.6% | -6.8% | -15.4 | -10.5
CC(=NC1CC1)c1c(-c2ccccc2)[nH]n(-c2nc3ccccc3s2)c1=O | 3.0% | i | -4.0% | ? | 8.2 | 0.1
Cn1c(SCC(=O)Nc2ccccc2Oc2ccccc2)nnc1C1CC1 | -1.1% | i | 3.9% | -55.0% | -110.0* | 0.5
CCOc1ccccc1C1c2[nH]c3ccccc3c2C[C@H]2C(=O)N(C3CCN(Cc4ccccc4)CC3)CC(=O)N12 (stereo not given in full) | -3.4% | i | 2.1% | 18.3%[15.4 µM] | -93.8* | -102.5*
O=C(CSc1nnnn1C1CCCCC1)Nc1ccc(F)cc1 | 1.0% | i | . | 3.3%[15.4 µM] | 0.2 | -12.8
O=C(c1cnsn1)N1CCOc2ccc(C(O)C(c3ccccc3)c3ccccc3)cc2C1 (stereo not given) | -4.7% | . | . | . | . | .
O=C(CSc1nc2ccc([N+](=O)[O-])cc2[nH]1)NC1CCCCC1 | -1.8% | i | 28.2µM* | 30.3% | -7.3 | 12.0
COc1cc(OC)c(OC)cc1CN1CCN(c2ccccc2OC)CC1 | -5.0% | i | 2.0% | -14.1% | -3.4 | -26.0
COc1ccc(/C=C(\NC(=O)c2ccc([N+](=O)[O-])cc2)C(=O)NCCCn2ccnc2)cc1 | -2.3% | i | 8.8% | -0.4%[15.4 µM] | -111.3* | -35.5
COc1nn(CC(=O)N2N=C(C)CC2(O)C(F)F)cc1[N+](=O)[O-] (stereo not given) | -4.3% | -89.6%* | 11.6% | 4.0% | 3.0 | -4.5
COc1ccc(S(=O)(=O)N2CCOCC2)cc1NC(=O)CSc1ccccc1 | -2.5% | i | -6.9% | 2.9% | 11.8 | -2.3
COc1ccccc1CN1CCCC(n2cc(C(=O)N3CCCC3)nn2)C1 (stereo not given) | -2.6% | . | . | . | . | .
O=C(NCCO)/C(=C\c1cccc([N+](=O)[O-])c1)NC(=O)c1cccs1 | -0.6% | i | . | 7.0% | -5.2 | -0.7

High-throughput results: PubChem, National Center for Advancing Translational Sciences (NCATS)
